Experimental data published in ChEMBL document CHEMBL4513216, “Probing the Open Global Health Chemical Diversity Library for Multistage-Active Starting Points for Next-Generation Antimalarials” (ACS Infect Dis, 2020).
The whole screen tested about 68,000 compounds, of which about 2,700 (4%) showed an effect of 50% or more. The full list was thinned out, with strong results kept by preference.

The molecules below were run on Plasmodium berghei (assay: Screen against P. berghei liver stage (PbLuc), transformed with Luciferase, at 2uM). Conditions: tested at 2 uM.
Assay type: functional, HepG2

SMILES	INHIBITION
CC(=O)NCCCSC1CCCN(c2ccccc2F)C1=O (centres undefined)	9.13%
O=C(NCc1cc[nH]n1)N1CCCC(N2CCCC2)C1 (centres undefined)	51.94%
CC(C(=O)Nc1ncccn1)N1CCC(n2ccnc2)CC1 (centres undefined)	61.56%
CN(Cc1nnnn1C1CC1)c1cccc2ccccc12	4.86%
COc1ccc(CC(=O)N2CCC(c3nncn3C)CC2)cc1F	54%
N#CCCN(CCC#N)C(=O)c1ccc(OCC2CC2)cc1	5.98%
NC(=O)CSCCC(=O)NCC1CC1	37.87%
Cc1ccc(OCC2CCCN(c3nc(CO)cs3)C2)cc1 (centres undefined)	-43.42%
NC(=O)c1ccccc1-n1cc(-c2cccc(C(=O)O)c2)cn1	0.51%
CN(Cc1nc2ccccc2c(=O)[nH]1)C1CC(=O)N(C2CC2)C1=O (centres undefined)	-68.81%
Cc1nc(CNC(=O)CCN2CCN(c3ccccc3)CC2)oc1C	-0.39%
O=C(c1cnc(OCC(F)(F)F)c(Cl)c1)N1CCc2ccc(O)cc2C1	64.2%
Cn1c(=O)ccn(CC(=O)Nc2cnccc2O)c1=O	16.37%
O=S(=O)(C1CC1)N1C[C@H](Oc2ccccn2)[C@H]2OCCC[C@H]21	17.77%
O=C(c1ccc(S(=O)(=O)N2CCSCC2)cc1)N1CCC(O)C1 (centres undefined)	-57.76%
CCCC(=O)N1CCCCC1c1nc(N(C)C)ncc1-c1cc(C)no1 (centres undefined)	-54.53%
Cc1cc(C)n(C2CCCN(C(=O)c3cc(C(N)=O)cs3)C2)n1 (centres undefined)	20.93%
COC[C@@]12CCC[C@@H]1CN(C(=O)Cc1ccco1)C2	53.08%
Cc1ccsc1-c1nccn1CCS(C)(=O)=O	38.1%
COCc1csc(NC(=O)NCc2ccsc2)n1	-21.99%
c1ccc(C[C@H]2CN(Cc3nccs3)CC[C@@H]2OCC2CC2)cc1	41.79%
CN1CCN(CC2CC2)C(=O)c2cnc(N3CCC(CO)CC3)nc21	-13.87%
CCc1sc(C(=O)Nc2cnn(CC(N)=O)c2)cc1C	2.51%

SMILES	INHIBITION
Cc1ccccc1C(=O)N1C[C@@H]2C(CN(C)CCc3ccccn3)[C@@H]2C1 (some centres undefined)	56.21%
Cn1nnc2c1C(COCC1CC1)CN(C(=O)C1=CCCC1)C2 (centres undefined)	22.68%
Cc1nc2c(c(NCC(c3cccnc3)N3CCOCC3)n1)CCNC2 (centres undefined)	-10.09%
Cc1nnc([C@]23COC[C@H]2CN(Cc2cccs2)C3)o1	27.73%
CCOC(C)C(=O)NCCNS(C)(=O)=O (centres undefined)	8.41%
Cc1nc(CSCCC(=O)Nc2cccc(N3CCNC3=O)c2)cs1	54.82%
CCc1ccc(C2CCCCCN2C(=O)CNC(=O)C2CC2)o1 (centres undefined)	-1.21%
COc1ccc2c(c1)C1(CCN(Cc3ccoc3)CC1)N(C)CC2	-11.19%
CC(NC(=O)N1CCSC(C)(C)C1)c1noc(-c2ccccc2)n1 (centres undefined)	29.13%
CC(C)(C)NC(=O)CNc1ncc(Br)cn1	-20.72%
O=C(Cc1ccc2c(c1)OCO2)N1CCCN(c2nccs2)CC1	79.21%
CC(O)CN1CCN(C(=O)c2ccn(-c3cccc(Cl)c3)n2)CC1 (centres undefined)	-42.32%
Cc1cncc(CN2CC[C@@](O)(CNC(=O)c3c[nH]cn3)[C@H](O)C2)c1	19.36%
CC(c1nc(C2CC2)no1)N1CCc2c(ncn2C2CC2)C1 (centres undefined)	-40.15%
c1csc(CN2CCCN(c3ccc(Cn4ccnc4)cn3)CC2)c1	17.61%
CC(C)NC(=O)CNC(=O)N1CCc2c([nH]c3ccc(Cl)cc23)C1	43.4%
Cc1cnc(NC(=O)c2ccc(-n3ncc(C#N)c3N)cc2)s1	-50.69%
CNC(=O)Cc1ccccc1NC(=O)C1CCN(C2CCCCC2)C1 (centres undefined)	-0.39%
FC(F)(F)c1ccnc(N2CCC(c3nccn3CC3CC3)CC2)n1	-0.62%
COCCNCc1cc2ccc(C)c(C)c2[nH]c1=O	-21.9%
CN1CCN(c2ccc(F)cc2NC(=O)NCC[S+](C)[O-])CC1 (centres undefined)	17.98%
CC(C)c1nc(C2CCCN2C(=O)c2ccc(N(C)C)nn2)no1 (centres undefined)	-9.66%
Cc1cccc(CN2C(=O)C[C@H]3[C@@H]2CCN3CC2CC2)n1	3.86%

SMILES	INHIBITION
Cc1nccn1CC1CCCN1S(=O)(=O)Cc1ccc(F)cc1 (centres undefined)	-88.61%
O=C(Cc1ccon1)N1CCc2cc(Br)sc2C1	-10.14%
Cc1ccc(CCC(=O)N2CCOCC2c2ncon2)c(C)c1 (centres undefined)	35.23%
CCOc1ccc(CNC(=O)c2cnc(OC)nc2)cc1	58.98%
N#CC1(NC(=O)COC(=O)Cn2cccn2)CCCC1	-40.04%
N#Cc1cccc(OCCN2CCCC2C(=O)N2CCSCC2)c1 (centres undefined)	9.04%
CCc1ccc(-c2cn3c(C(=O)N[C@H](C(N)=O)[C@@H](C)O)csc3n2)cc1	61.82%
CCS(=O)(=O)c1ccccc1N1CCC(NC(C)=O)CC1	-0.64%
Cn1cc(Cl)c(C(=O)N2CCCN(C3Cc4ccccc4C3)CC2)n1	-18.65%
CCCC(=O)NC1CCCN(Cc2cccs2)C1 (centres undefined)	53.65%
CN(C(=O)c1cccnc1)C1CCCN(CCc2ccccc2)C1 (centres undefined)	52.08%
COc1cccc(CNC(=O)CN2CCCC(Cn3cncn3)C2)c1 (centres undefined)	-0.76%
CCCN(CCC)S(=O)(=O)NC(C)C(=O)N(C)C (centres undefined)	-9.87%
CC1CCCCN1C(=O)c1nc2c(n1C(C)C)CCN(C)C2 (centres undefined)	-19.99%
O=C(Nc1ccccc1)N1CCC2(CC(=O)N(c3ccsc3)C2)C1 (centres undefined)	57.31%
Cc1ccc(C(=O)N2CCN(C)C3(CCC(=O)N(C)CC3)C2)c(F)c1 (centres undefined)	18.22%
CCn1cnnc1C1CCN(C(=O)c2ccccc2F)CC1	-19.35%
COc1ccsc1C(=O)NC1CCN(c2cccc(F)c2)CC1	-11.07%
COc1cccc2c(=O)n(Cc3cccnc3)cnc12	-66.95%
COc1cccn(CC(=O)N2CCCC3(CCCCC3)C2)c1=O	26.14%
CCNC(=O)C1CCN(c2nc(-c3ccco3)nc3c2CCNCC3)C1 (centres undefined)	40.47%
CN(C)C(=O)c1cc2c(nc1NCC1CC1)CCNCC2	43.06%
CCn1ccnc1CN(C)Cc1nc(Cc2ccccc2F)no1	36.34%
